Only some compounds are listed: those with a hit (about 11% of all), similar ones and a draw of the others.
PLK1 PBD inh = inhibitors of human PLK1 polo-box domain binding | P53350 | AID 720504 | 360,000 tested, 2.8% active | Potency, µM, for the others: max response, negative = inhibition, hits mostly inhibitors | Plk1 PBD binding of FITC phosphopeptide, fluorescence polarization; further: series mostly up to about 57 µM; on the % scale 0 is the no-effect control and ±100 the full control effect; nearly all actives have a fitted effect of over 65% in size
VDR inhibitor = inhibitors of human vitamin D receptor. AID 504847. 400,000 tested, 0.93% active. VDR-SRC2-3 peptide fluorescence polarization, 2 h. P11473. Potency, µM, without a hit: max response, negative = inhibition, most hits filed as inhibitors; further: on the % scale 0 is the no-effect control and ±100 the full control effect
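After 23 nl compound addition and a short centrifugation, plates sat for 2 hours at ambient temperature; polarization of fluorescence then indicated loss of VDR binding to peptide SRC2-3.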
BAZ2B inh = inhibitors of human BAZ2B bromodomain; Q9UIF8; 360,000 tested, 4.4% active; Potency, µM (top dose mostly 114 µM), without a hit: top-dose activity change, negative = inhibition, usual class: inhibitors; AlphaScreen BAZ2B-H3K14Ac peptide displacement; AID 504333; further: on the % scale 0 is the no-effect control and ±100 the full control effect; nearly all actives have a fitted effect of over 60% in size
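BAZ2B 50 nM plus b-H3(5-23)K14Ac 50 nM, PBS pH 7.4/0.01% Tween-20, 30 min RT; compound added (max 110 uM), 30 min RT; streptavidin donor/Ni-chelate acceptor beads 10 ug/mL final, 20 min dark; AlphaScreen read.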
HP1b chromo inh = blocks HP1-beta chromodomain binding to methylated histone tails; AlphaScreen HP1-beta / biotin-H3K9me3 peptide binding; 390,000 tested, 0.56% active; Potency, µM (highest dose often 114 µM), inactives show top-dose activity change, negative = inhibition, actives largely listed as inhibitors; further: nearly all actives have a fitted effect of over 70% in size
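HP1-beta protein (50 nM final) preincubated 30 min at room temperature with biotinylated H3(1-18)K9me3 peptide (50 nM) in PBS pH 7.4, 0.01% Tween-20, then compound added for 30 min. AlphaScreen streptavidin donor/nickel chelate acceptor beads (10 ug/mL final), 30 min dark, luminescence read.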
JMJD2A Tudor inh = JMJD2A Tudor domain (human) inhibition | O75164 | AlphaScreen JMJD2A-Tudor / H3K4me3 peptide binding | Potency, µM (series often up to 114 µM), for inactives: at the highest dose activity change, negative = inhibition, usual class: inhibitors | 390,000 tested, 4.4% active; further: on the % scale 0 is the no-effect control and ±100 the full control effect; nearly all actives have a fitted effect of over 50% in size
Target sequence (O75164 whole entry, looked up, the tested form may be a part): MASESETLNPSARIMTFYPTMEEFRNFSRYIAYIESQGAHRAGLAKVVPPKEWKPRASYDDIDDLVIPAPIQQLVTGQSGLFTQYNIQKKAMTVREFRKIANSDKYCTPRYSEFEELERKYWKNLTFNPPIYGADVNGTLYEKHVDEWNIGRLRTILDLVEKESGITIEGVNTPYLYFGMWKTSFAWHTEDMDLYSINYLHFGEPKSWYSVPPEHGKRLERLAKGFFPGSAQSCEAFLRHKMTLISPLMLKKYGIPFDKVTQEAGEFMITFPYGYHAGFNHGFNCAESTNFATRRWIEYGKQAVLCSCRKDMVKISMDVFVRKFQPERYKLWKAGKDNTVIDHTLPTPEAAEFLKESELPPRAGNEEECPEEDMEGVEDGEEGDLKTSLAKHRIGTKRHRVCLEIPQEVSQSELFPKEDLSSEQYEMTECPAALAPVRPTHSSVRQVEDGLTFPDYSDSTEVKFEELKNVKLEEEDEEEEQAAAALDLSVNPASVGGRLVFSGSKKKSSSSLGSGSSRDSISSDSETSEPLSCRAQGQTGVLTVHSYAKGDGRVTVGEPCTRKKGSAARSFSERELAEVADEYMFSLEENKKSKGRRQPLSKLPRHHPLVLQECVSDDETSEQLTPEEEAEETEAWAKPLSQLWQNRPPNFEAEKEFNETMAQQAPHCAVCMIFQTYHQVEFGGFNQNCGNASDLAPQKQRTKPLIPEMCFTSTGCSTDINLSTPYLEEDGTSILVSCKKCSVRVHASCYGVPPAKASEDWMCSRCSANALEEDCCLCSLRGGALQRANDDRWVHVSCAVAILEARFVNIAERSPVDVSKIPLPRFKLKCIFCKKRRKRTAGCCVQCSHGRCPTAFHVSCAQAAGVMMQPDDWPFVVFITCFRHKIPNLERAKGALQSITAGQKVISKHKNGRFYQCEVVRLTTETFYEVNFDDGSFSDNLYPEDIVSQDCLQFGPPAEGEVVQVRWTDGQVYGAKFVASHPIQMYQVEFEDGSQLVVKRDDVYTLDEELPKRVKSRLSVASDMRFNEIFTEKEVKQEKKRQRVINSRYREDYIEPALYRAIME
G9a block = blocks human histone lysine methyltransferase G9a; G9a H3K9 monomethylation, AlphaScreen, 2 h; 350,000 tested, 8.8% active; Potency, µM (highest dose often 102 µM), without a hit: at the highest dose activity, negative = inhibition, usual class: inhibitors; Q96KQ7; further: on the % scale 0 is the no-effect control and ±100 the full control effect; nearly all actives have a fitted effect of over 75% in size
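Compounds were preincubated with 20 nM G9a for 15 min, after which biotinylated H3K9 peptide (500 nM) and SAM (20 uM) started a 2 h room-temperature reaction. Monomethylated product was quantified by antibody-based AlphaScreen chemiluminescence.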
The depositor's hits bear a star; ? = inconclusive; / = no result given; [ ] = remark or other dose. The call rests on the fitted dose curve; in most records, active means well fitted curve in the direction sought with a large enough effect; inconclusive means small, poorly fitted or top-dose-only effect, or another doubt; inactive means no such curve, though single readings can be large; an effect the other way counts as inactive or inconclusive. Potency means the concentration at half of the fitted maximal effect.

SMILES	PLK1 PBD inh	VDR inhibitor	BAZ2B inh	HP1b chromo inh	JMJD2A Tudor inh	G9a block
O=c1c2ccccc2sn1-c1cccc(Cl)c1	2.99µM*	/	/	/	/	/
Cc1cc(C)cc(NC(=O)NCC(O)COc2ccc([N+](=O)[O-])cc2)c1 (stereo not drawn)	-2.1%	-7.6%	0.9%	23.9%	-23.0%	6.8%
CCc1sc(C(=O)NCc2ccco2)cc1Br	-11.3%	-8.9%	?	26.1%	-21.0%	56.2µM*
Nc1cc2c([N+](=O)[O-])cccc2o1	-11.2%	-8.8%	56.2µM*	-24.1%	-22.2%	2.9%[2.33 µM]
COc1ccc2cc(CNc3ccc(C)cc3)c(=O)n(CC(=O)Nc3cccc(Cl)c3C)c2c1	/	2.4%	-2.5%	49.8%	5.2%	?
COC(=O)c1cc(=O)nc2sc(-c3ccc(F)cc3)nn12	6.7µM*	44.7µM*	4.9%	?	-35.3%	3.98µM*
COC(=O)c1ccc(/C=C2\SC(=S)N(CCCC(=O)NCCCN3CCOCC3)C2=O)cc1	-5.5%	-0.4%	?	70.8µM*	-33.5%	?
CCOC(=O)C1=C(COC(=O)CCOc2ccccc2C)NC(=O)NC1C (stereo not drawn)	-9.4%	2.4%	7.5%	-11.2%	-6.9%	20.5%[2.33 µM]
CCc1nnc2n1N=C(c1cccc([N+](=O)[O-])c1)CS2	-5.3%	1.6%	-22.3%	40.9%	-21.1%	14.5%[59 µM]
Cc1cnc(C(=O)OCC(=O)Nc2cc(S(=O)(=O)N3CCOCC3)ccc2Cl)cn1	3.4%	-7.0%	/	17.5%	-11.8%	/
CSc1nc(Nc2ccc(Cl)cc2)c(C#N)c(=O)[nH]1	-2.8%	-1.9%	-6.3%	53.5%	-10.9%	-8.8%
CSc1ccc(OC2CCN(Cc3ccccc3)CC2)cc1	-1.4%	-4.8%	-38.3%	-22.4%	?	-40.3%[59 µM]
CC(C)NC(=O)C1C(c2ccc(C(F)(F)F)cc2)=Nc2ccccc2N1C(=O)c1cccc2ccccc12 (stereo not drawn)	5.8%	/	/	/	/	/
Cc1ccc(/C=N/N2CCN(Cc3ccccc3)CC2)s1	-1.6%	14.4%	7.08µM*	?	50.1µM*	39.9%[0.501 µM]
CN(Cc1ccccc1)C(=S)NC(=O)c1cccs1	-11.9%	-6.3%	?	12.8%	-33.1%	39.8µM*
CC1CCC(NC(=O)c2ccc(CS(=O)(=O)c3ccc(Cl)cc3)o2)CC1 (stereo not drawn)	/	36.2%	1.7%	22.1%	-15.1%	-20.6%[59 µM]
COc1ccc(C(C)=O)cc1Cn1c(C)c(C(=O)NC2CC2)sc1=O	-7.2%	/	/	/	/	/
COc1ccc(Nc2nc3ccc(C)cc3nc2-n2nc(C)cc2C)cc1Cl	/	-14.0%	53.1%	131.7%	80.8%	70.0%[59 µM]
COc1ccccc1-c1nn(CCC(=O)Nc2ccccc2)c2nc(C)cc(C)c12	/	6.5%	-7.4%	23.5%	-10.4%	0.8%[59 µM]
Cc1cc(-c2csc(NC(=O)c3ccc(=O)n(C)n3)n2)c(C)n1CC1CCCO1 (stereo not drawn)	-8.0%	6.8%	?	25.8%	-24.3%	?
CCOC(=O)C(=O)NCC(c1ccco1)S(=O)(=O)c1cccs1 (stereo not drawn)	0.0%	15.3%	-15.5%	24.8%	11.2µM*	?
COCCn1c(N)c(Sc2ccc([N+](=O)[O-])cc2)c(=O)[nH]c1=O	-8.8%	-2.0%	-18.2%	43.9%	-13.5%	-0.3%
COc1ccccc1N1CCN(c2c(CN3CCCC3)c(=O)oc3ccccc23)CC1	/	-28.4%	-18.8%	-17.9%	-14.7%	-20.8%[59 µM]
Cc1ccc(-c2nn(-c3cc(N4CCNCC4)ccc3[N+](=O)[O-])c(=O)c3ccccc23)cc1	-6.4%	-10.2%	-36.9%	?	?	31.6µM*
Cc1ccc(C(=O)CC2(O)C(=O)N(CCc3ccccc3)c3ccc(Br)cc32)o1 (stereo not drawn)	-21.7%	-12.1%	-13.6%	-1.3%	-34.8%	?
SMILES	PLK1 PBD inh	VDR inhibitor	BAZ2B inh	HP1b chromo inh	JMJD2A Tudor inh	G9a block
Cc1cc(C)n2c(SCC(=O)Nc3ccc(F)cc3)nnc2n1	21.2µM*	?	-2.1%	?	-2.4%	11.2µM*
NC(=Nc1ccc(N)cc1)C(N)=Nc1ccc(N)cc1	1.7%	-10.8%	5.62µM*	-24.8%	25.1µM*	?
CCOC(=O)C1CCN(C(=O)CSc2n[nH]c(-c3ccccc3Cl)n2)CC1	/	26.0%	0.7%	34.4%[57 µM]	-31.2%	?
COc1ccc2c(c1)C=C([C@@H]1C[C@H]3CN(c4ccccc4)C(=O)[C@]34CCCN14)CO2	-13.6%	-3.8%	-25.8%	-12.7%	?	56.2µM*
CCN(CC)S(=O)(=O)c1cccc(C(=O)Nc2ccc(S(=O)(=O)NC3=NCCCCC3)cc2)c1	-7.5%	-23.4%	0.9%	3.4%	-17.2%	15.8µM*
CC(C)(C)N=C1NN=C(c2ccc(S(=O)(=O)N3CCCCC3)cc2)CS1	-11.7%	3.5%	-35.7%	11.9%	-28.2%	35.5µM*
O=C(Nc1ncc(Br)s1)C(Cc1ccccc1)n1cccc1 (stereo not drawn)	-5.3%	-15.9%	44.7µM*	-8.4%	?	44.7µM*
O=C1CC(=O)N(Cc2ccco2)C(=S)N1	21.2µM*	?	20µM*	-11.8%	56.2µM*	8.91µM*
O=C(c1ccco1)N1CCC[C@@]2(CCN(c3ccccn3)C2)C1	/	-15.0%	/	/	/	-13.4%[12.7 µM]
COc1ccc(CN2CCSCC2)c(OC)c1C	6.6%	-2.1%	79.4µM*	?	3.98µM*	10µM*
COc1ccc(-c2[nH]ncc2CN2CCSCC2)c(OC)c1	6.2%	-0.4%	-2.7%	16.7%	-6.2%	1.6%
O=C(CCc1nc2sc3c(c2c(=O)[nH]1)CCCC3)N1CCN(c2ccccc2)CC1	-17.8%	-5.6%	56.2µM*	-8.7%	-31.0%	1.9%[0.501 µM]
Cc1cc(=O)[nH]c(N=N/C(=N/Nc2ccc(O)cc2)c2ccccc2)n1	-18.3%	-24.4%	10µM*	?	56.2µM*	0.562µM*
CSc1ccc(CNC(=O)CCn2c(=O)c3cccn3c3ccc(F)cc32)cc1	/	12.7%	-11.8%	28.0%	-13.2%	-2.8%[59 µM]
CCN1CCN(C(=O)c2ccc3c(c2)N(Cc2ccc(C)cc2)CCS3)CC1	0.0%	7.5%	-28.4%[57.1 µM]	-6.3%[57 µM]	-35.9%	79.4µM*
CC(=O)Nc1ccc(NC(=O)Cn2c(CC(=O)N3CCCC3)nc3ccccc32)cc1	29.9µM*	-18.7%	-18.8%	?	?	-1.5%[59 µM]
COc1ccc2c(c1)O[C@@H](c1cccc(C(F)(F)F)c1)[C@H](OC(=O)N[C@H](C)C1CCCCC1)C2=O	/	12.1%	/	/	/	/

Compound activity from PubChem BioAssay.
